SMILES strings stand for the structures. This is part of a sample that, as a whole, favours compounds with a hit. Of some 83,000 tested, about 20% had one in any assay.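 Negative percent growth values reflect cell death: -40 means 40% of the cells present at the start died, and -100 means all died.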 Unmarked numbers belong to inactive results. Calls of active or inactive are those of the source. How the source made its calls: active means growth percent below 10; inactive means the rest.

Assay in all cases: NCI-60 one-dose screen, 48 h (100 = growth as untreated, 0 = no growth, -100 = all killed)
Test [1] has as its system SK-MEL-2 melanoma. The conditions noted are these: 10 µM.
Test [2] concerns EKVX NSCLC. The conditions noted are these: 10 µM unless noted.
Test [3] concerns SN12C renal. As to conditions: 10 µM unless noted.
The test system of test [4] is UO-31 renal. The conditions noted are these: 10 µM unless noted.
The subject of test [5] is TK-10 renal. As to conditions: 10 µM unless noted.
The test system of test [6] is ACHN renal. The conditions noted are these: 10 µM unless noted.
The test system of test [7] is CAKI-1 renal. The conditions noted are these: 10 µM unless noted.
Test [8] relates to A498 renal. As to conditions: 10 µM unless noted.
Test [9] deals with CCRF-CEM leukemia. As to conditions: 10 µM unless noted.
For test [10], the system named is MOLT-4 leukemia. As to conditions: 10 µM unless noted.
For test [11], the system named is SR leukemia. The conditions noted are these: 10 µM unless noted.
The test system of test [12] is RPMI-8226 leukemia. As to conditions: 10 µM unless noted.
Test [13] deals with OVCAR-8 ovarian. As to conditions: 10 µM unless noted.
Test [14] concerns OVCAR-5 ovarian. The conditions noted are these: 10 µM unless noted.
For test [15], the system named is OVCAR-4 ovarian. The conditions noted are these: 10 µM unless noted.
The test system of test [16] is SK-OV-3 ovarian. As to conditions: 10 µM unless noted.
Test [17] relates to IGROV1 ovarian. The conditions noted are these: 10 µM unless noted.
The test system of test [18] is OVCAR-3 ovarian. The conditions noted are these: 10 µM unless noted.
The subject of test [19] is HS 578T breast. The conditions noted are these: 10 µM.
Test [20] has as its system NCI/ADR-RES ovarian. As to conditions: 10 µM unless noted.

With `COc1cc(C(=O)NNC(=O)c2ccc(NC(=O)CCl)cc2)cc(OC)c1OC`, the growth in test [1] was 80.7%; in test [2] it was 92.4%; in test [3], 65.9%; in test [4], 80.1%; in [5] it was 107%; in test [6] it was 89.8%. The growth in test [7] was 98.2%; in test [8] it was 85.9%; in test [9], 33%; in test [10], 57.2%; in test [11] it was 45.8%; in test [12] it was 97.8%. Also, the growth in [13] is 82.2%; in test [14] it was 170%; in [15] it was 88.4%; in test [16], 99.1%; in test [17] it was 75.1%; in test [18] it was 62.4%. In addition, the values for the growth in [19] and in [20] were 90.5% and 102%, respectively.
For `Nc1c(C(=O)c2ccccc2)sc2nc(-c3cccs3)ccc12`, the growth in test [1] was 44.2%; in test [2], 60.8%; in [3], 44.9%; in test [4], 48.7%; in test [5], 56.7%; in test [6] it was 54.3%. The growth in test [7] is 38.5%; in test [9], 19.1%; in test [10] it was 28.1%; in test [11], 30.5%; in test [12], 21.4%; in test [13], 28.9%. The growth is 66.9% in [14]; 57.3% in test [15]; 35.4% in test [16]; 46.5% in test [17]; 9.4% (active) in test [18]; 34.3% in test [19]. Moreover, in test [20], the growth was 3.97% (active).
Regarding `COc1cnc2c(c1)C(=O)c1c-2n(CCCN2CCC(N)CC2)c(=O)c2cc([N+](=O)[O-])ccc12`, the growth in test [1] was 109%; in test [2], 75.7%; in test [3], 21.6%; in test [4] it was 63.7%; in [5], 82.6%; in test [6], 19.8%. In addition, the growth in test [7] is 45.2%; in [8], 62.6%; in [9], 1.69% (active); in test [10], 0.263% (active); in test [11], 2.78% (active); in test [12], 39.6%. The growth in [13] was 42.4%; in [14], 119%; in test [15], 60.4%; in test [16], 30.4%; in test [17], 56%; in [18], 79.7%. For the same molecule, in test [19], the growth is 81.4%.
As to `N#Cc1c(C(F)(F)F)cc(Nc2ccc3nc(NCCN4CCCC4)oc3c2)n2c1nc1ccccc12`, the growth in [1] is 83.8%; in test [2], 73.6%; in test [3], 55.6%; in [4] it was 66.6%; in test [5], 79.5%; in [6], 83%. Further, the growth was 74.1% in [7]; 52.8% in test [8]; 11% in test [9]; 56.7% in test [10]; 0.701% (active) in test [11]; 44.6% in test [12]. Besides, the growth in test [13] is 65.7%; in test [14], 137%; in test [15], 64.2%; in test [16], 89.9%; in [17], 79.6%; in test [18], 91.6%. In addition, the growth in test [19] was 100%; in test [20], 86.5%.
`NN1C(=O)CSC1=S`: the growth is 95% in [1]; 98.6% in [2]; 102% in test [3]; 94% in test [4]; 95.2% in test [5]; 107% in [6]. The growth in [7] was 93.9%; in [9] it was 108%; in [10], 98.8%; in test [11], 98.5%; in test [12] it was 102%; in test [13], 111%. Besides, the growth is 96.8% in test [14]; 105% in test [15]; 98.6% in test [16]; 110% in test [17]; 110% in test [18]; 101% in test [19].
In the case of `CC1(C=O)NC(=O)NC1=O` (centres undefined), the growth in [1] is 106%; in [2] it was 99.6%; in test [3] it was 97.8%; in test [4] it was 96%; in [5] it was 100%; in [6] it was 104%. The growth in test [7] was 98.6%; in test [9], 95.7%; in test [10], 89.9%; in [11], 96.6%; in test [12], 109%; in [13], 94.9%. In addition, the growth is 101% in test [14]; 110% in [15]; 81.9% in test [16]; 111% in test [17]; 115% in [18]; 104% in test [19]. Besides, the growth in test [20] is 107%.
As for `CC(C)[C@@H]1CC[C@]2(CO2)[C@@H]2C(=O)OCC(C(=O)O)=C[C@H]21`, the growth was -65.8% (active) in test [1]; 71.5% in [2]; 2.26% (active) in test [3]; 5.96% (active) in [4]; 11.6% in test [5]; 3.14% (active) in [6]. Further, the growth in test [7] is 6.64% (active); in test [9], 0.852% (active); in [10], -17.6% (active); in test [11], -4.75% (active); in test [12] it was -34.6% (active); in [13] it was 4.64% (active). Besides, the growth in [14] is 22%; in test [15], 12.7%; in test [16] it was 15.7%; in [17], 5.4% (active); in test [18], 5.83% (active); in test [19] it was -5.29% (active). In test [20], the growth is -12.1% (active).
For `Cc1ccc(-c2nc3ccc(Cl)cn3c2NC2CCCCC2)o1`, the growth in [1] is 88.9%; in test [2], 80.7%; in test [3] it was 87.3%; in [4], 58.5%; in test [5], 87.9%; in test [6], 83.1%. Moreover, the growth in [7] is 60.6%; in test [8], 53.3%; in test [9], 79.8%; in [10] it was 43.4%; in test [11], 54.3%; in test [12], 51.1%. Also, the growth in test [13] is 92.7%; in [14], 108%; in test [15], 71%; in [16], 72.1%; in test [17] it was 62.1%; in [18], 89.7%. In addition, the growth in test [19] was 88.2%; in [20] it was 86.2%.

The values are drawn from PubChem BioAssay (NCI).
